Test results: PubChem BioAssay (Tox21)
Several values for one entry are separate records, joined by “and”; a condition that tells them apart may be missing. Equal values may be shown once. Results filed as inconclusive are left out. Activity calls are given as the source filed them. Calls follow the shape of the dose curve; as a rule, active = well fitted cell-killing curve with a large enough effect in the repeat runs; inconclusive = weak or mixed curves, or effect the other way; inactive = flat fitted curve, though single readings scatter.

Assay: qHTS assay to identify small molecule agonists of the sonic hedgehog signaling (Shh) pathway - cell viability counter screen (AID 1259366); also: nearly all actives have a fitted effect of over 50% in size
Conditions: NIH/3T3 Gli1-Luc viability, CellTiter-Fluor, 24 h; series mostly up to 92.4 µM; viability change, negative = cytotoxic: at the top concentration
Method in brief: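 CellTiter-Fluor fluorescence read-out, 1 hr at 37C, added after 23hr compound exposure. Cells: 3T3 Gli1-Luc, an NIH/3T3 clone with stably integrated Gli1-Luc reporter, plated 4hr before compound.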
% is scaled to controls: 0 for no effect and ±100 for the full control effect; potency is read from the fitted curve at half-maximal effect.

SMILES | viability change, negative = cytotoxic | Potency
C=CC(C)(CCC=C(C)C)OC(=O)c1ccccc1N (stereo unspecified) | 0.916% (inactive) | –
O=C(N/N=C/c1ccc([N+](=O)[O-])o1)c1cc([N+](=O)[O-])cc([N+](=O)[O-])c1O | – | 10.6 µM (active)
CC(O)CN1CCN(CC(=O)[O-])CCN(CC(=O)[O-])CCN(CC(=O)[O-])CC1.[Gd+3] (stereo unspecified) | 5.4% [at 42.5 µM] (inactive) | –
CCc1cnc(C2=NC(C)(C(C)C)C(=O)N2)c(C(=O)O)c1 (stereo unspecified) | – | inactive
CCOP(=O)(SC(C)CC)N1CCSC1=O (stereo unspecified) | -12.4% (inactive) | –
CCCCCCCCn1sccc1=O | – | 4.34 µM (active) and 3.21 µM (active)
C1CS1 | 4.92% (inactive) | –
CN(C)c1ccc(N=O)cc1 | – | 21.8 µM (active) and 21.7 µM (active)
CC(C)(C)NCC(O)c1cc(Cl)c(N)c(C(F)(F)F)c1 (stereo unspecified) | – | 7.5 µM (active)
Cc1ncc(C[n+]2csc(CCO)c2C)c(N)n1 | -0.673% (inactive) | –
CCC1CCC(=O)O1 (stereo unspecified) | 1.07% (inactive) | –
CC1(C)CC(=O)CC(C)(C)N1[O] | -4.64% (inactive) | –
O=C(O)C(Cl)(Cl)Br | -0.517% (inactive) | –
CC1(C)[C@H](C(=O)O[C@H](C#N)c2cccc(Oc3ccccc3)c2)[C@@H]1C=C(Br)Br | – | inactive
Nc1ccccc1C(=O)OCCc1ccccc1 | – | inactive
CN1CC[C@]23c4c5ccc(O)c4O[C@H]2[C@@H](O)CC[C@H]3[C@H]1C5 | -2.53% (inactive) | –
C[C@H]1O[C@H](OC2[C@@H](O)[C@@H](O)C(O)[C@H](O)[C@H]2O)[C@@H](N)C[C@@H]1N=C(N)C(=O)O (stereo partly specified) | -3.25% (inactive) | –
CC(C)c1ccc(OP(=O)(Oc2ccc(C(C)C)cc2)Oc2ccc(C(C)C)cc2)cc1 | – | inactive

SMILES | viability change, negative = cytotoxic | Potency
CCOP(=O)(O)C(N)=O | 4.98% (inactive) | –
SCc1ccccc1 | 6.58% (inactive) | –
N#CC1(N=NC2(C#N)CCCCC2)CCCCC1 | 14.9% (inactive) | –
CC(C)(C)OOC(C)(C)CCC(C)(C)OOC(C)(C)C | -9.76% (inactive) | –
CC(C)(C#N)C(C)(C)C#N | 19.6% (inactive) | –
CCCCNC(=O)OCC#CI | – | 60.8 µM (active) and 30.6 µM (active)
Cc1cnc(C2=NC(C)(C(C)C)C(=O)N2)c(C(=O)O)c1 (stereo unspecified) | 1.73% (inactive) | –
O=C1NC(=O)C(=O)C(=O)N1 | 1.91% (inactive) | –
Cc1ccc(N)c(C)c1 | – | inactive
CCOP(=S)(S)OCC | 4.84% (inactive) | –
CCC[N+](CCC)(CCC)CCC | 10.4% (inactive) | –
C=CCOCC1CO1 (stereo unspecified) | 0.461% (inactive) | –
COC(=O)C1(O)c2ccccc2-c2ccccc21 | 0.824% (inactive) | –
CNC(=O)Oc1cccc(N=CN(C)C)c1 | -3.08% (inactive) | –
Cc1cccc(C)c1NC1=NCCCS1 | 0.0464% [at 42.5 µM] (inactive) | –
COC1=CC(=O)O[C@@H](/C=C/c2ccc3c(c2)OCO3)C1 | 7.72% (inactive) | –
CCOC(=O)C1OC1(C)c1ccccc1 (stereo unspecified) | – | inactive
c1ccc2c(c1)-c1cccc3cccc-2c13 | – | inactive
